Experimental data as given in PubChem BioAssay AID727 (The Scripps Research Institute Molecular Screening Center, 2007).
The campaign covered roughly 97,000 compounds. About 810 (0.84%) were called active. The sample holds actives, similar compounds and a random draw of the others, so the mix is not that of the screen. Cut-off read from the data, not from the text of the source: active = inhibition above about 19%; inactive = the rest.

biological target: Focal adhesion kinase 1 (Homo sapiens) (UniProt Q05397); test: FAK kinase inhibitors, primary screen, biochemical (AID 727); conditions: biochemical FAK kinase activity assay; stronger effect = higher value;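 tested at 7 µM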;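 note: 0% = DMSO and 100% = reference compound high control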
Sequence (Q05397 whole entry, looked up): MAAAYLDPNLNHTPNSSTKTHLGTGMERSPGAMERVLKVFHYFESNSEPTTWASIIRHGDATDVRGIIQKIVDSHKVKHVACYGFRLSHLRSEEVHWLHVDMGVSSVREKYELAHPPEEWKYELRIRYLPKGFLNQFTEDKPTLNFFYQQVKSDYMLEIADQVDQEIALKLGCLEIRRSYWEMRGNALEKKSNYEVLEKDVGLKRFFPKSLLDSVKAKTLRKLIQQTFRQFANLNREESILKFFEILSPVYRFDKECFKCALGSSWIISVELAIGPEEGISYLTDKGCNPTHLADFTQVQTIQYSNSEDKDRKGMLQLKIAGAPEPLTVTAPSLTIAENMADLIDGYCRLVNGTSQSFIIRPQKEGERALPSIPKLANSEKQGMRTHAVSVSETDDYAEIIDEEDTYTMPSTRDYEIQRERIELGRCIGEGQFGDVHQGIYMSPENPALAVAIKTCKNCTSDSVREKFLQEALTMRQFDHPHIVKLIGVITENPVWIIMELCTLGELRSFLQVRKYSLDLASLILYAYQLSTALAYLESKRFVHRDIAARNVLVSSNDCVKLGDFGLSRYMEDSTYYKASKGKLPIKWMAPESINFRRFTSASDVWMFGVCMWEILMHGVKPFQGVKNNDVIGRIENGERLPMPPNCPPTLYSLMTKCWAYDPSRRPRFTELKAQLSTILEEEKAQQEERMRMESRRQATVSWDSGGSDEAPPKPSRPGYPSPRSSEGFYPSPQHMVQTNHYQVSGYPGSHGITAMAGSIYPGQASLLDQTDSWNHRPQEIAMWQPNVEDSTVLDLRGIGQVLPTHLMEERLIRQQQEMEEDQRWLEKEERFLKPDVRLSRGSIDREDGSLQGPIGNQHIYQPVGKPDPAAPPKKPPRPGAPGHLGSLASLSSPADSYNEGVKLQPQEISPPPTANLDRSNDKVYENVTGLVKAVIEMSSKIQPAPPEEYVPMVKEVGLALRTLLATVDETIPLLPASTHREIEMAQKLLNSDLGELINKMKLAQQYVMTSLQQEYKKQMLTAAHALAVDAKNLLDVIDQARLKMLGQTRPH

SMILES | inhibition
COc1ccc(C(=S)Nc2ccccc2)cc1 | -5.15% (inactive)
COc1ccc(CN(Cc2ccco2)S(=O)(=O)c2ccc(S(=O)(=O)N3CCCC3)cc2)cc1 | -0.01% (inactive)
CCN(c1ccccc1)S(=O)(=O)c1ccc(C(=O)Nc2nccs2)cc1 | 1.43% (inactive)
CCOC(=O)c1c(NC(=O)CSc2nnc(CNc3ccc(C)cc3C)o2)sc(C)c1C | 0.35% (inactive)
Cc1cc2cc3c(N)[nH]nc3nc2cc1C | 38.5% (active)
CCCCOc1ccc(N(CC(=O)NCC2CCCO2)C(=O)CCC(=O)Nc2cc(C)ccn2)cc1 (stereo not given) | -1.73% (inactive)
CCc1nnc(NC(=O)c2cccs2)s1 | -4.62% (inactive)
O=C(Nc1ccc(Cl)cc1)OCc1cc(-c2ccccc2)on1 | -6.39% (inactive)
Cc1cccc(N2CCN(C(=O)CN(C)S(=O)(=O)c3ccc4c(c3)CCC(=O)N4)CC2)c1C | 4.5% (inactive)
O=[N+]([O-])c1ccc(C=Nc2ccc(Cl)cc2Cl)s1 | 20.7% (active)
COc1ccc(OCCCC(=O)Oc2ccc(OC)cc2)cc1 | 0.13% (inactive)
O=C(CSc1nc2[nH]ncc2c(=O)n1-c1ccccc1)N1CCCc2ccccc21 | 0.8% (inactive)
Cn1c(CCN2CCCCCC2)nc2cc(NC(=O)Nc3ccccc3)ccc21 | 22.2% (active)
Cc1no[n+]([O-])c1COc1ccccc1/C=C1\NC(=S)NC1=O | 1.38% (inactive)
COc1ccc(C2C(C#N)=C(/N=C/N3CCOCC3)OC3=C2C(=O)CC(C)(C)C3)cc1OC (stereo not given) | 0.22% (inactive)
O=C(c1ccc2c(c1)C(=O)N(c1ccc(Cl)cc1)C2=O)N1CCN(c2ccccn2)CC1 | 22.9% (active)
CCOc1ccc(C(O)Cn2c(=N)n(CCN3CCCCC3)c3ccccc32)cc1 (stereo not given) | 0.54% (inactive)
COc1ccc(CC(NC(C)=O)C(=O)N2CCN(C(=O)Nc3cccc(Cl)c3)CC2)cc1OC (stereo not given) | -1.84% (inactive)
COc1cc(C(=O)Nc2nccs2)cc(OC)c1OC | -2.65% (inactive)
CCc1nnc(NC(=O)c2nc3nccc(C)n3n2)s1 | -3.17% (inactive)
CCN(CC)c1nc(-c2ccccc2)cc(C(F)(F)F)c1C#N | 4.59% (inactive)
CC(=NCc1ccc2c(c1)OCO2)C1=C(O)c2ccccc2C1=O | 6.12% (inactive)
CC(C)CC(N=C1NC(C)(C)Cc2ccccc21)C(=O)O (stereo not given) | -1% (inactive)
CCc1ccccc1NC(=O)CSc1nnc([C@@H](NC(=O)OC(C)(C)C)C(C)C)o1 | -2.32% (inactive)

SMILES | inhibition
CCOC(=O)c1cnc(-c2ccccc2)nc1Oc1ccc(C)cc1 | 4.12% (inactive)
Nc1c(-c2ccc(F)cc2)cnc2ncnn12 | 19.1% (active)
O=C(O)CCC(=O)NCc1ccc(C(=O)O)cc1 | -0.4% (inactive)
COC(=O)/C(=C\Nc1ccccc1)NC(=O)c1ccc(Cl)cc1Cl | 0.67% (inactive)
COc1ccc(C2C=C(c3ccc(Br)cc3)Nc3nc(NS(C)(=O)=O)nn32)cc1 (stereo not given) | -9.88% (inactive)
CC(=O)c1cccc(NC(=O)N2CCCC2C(=O)NCCc2ccccc2)c1 (stereo not given) | -0.1% (inactive)
O=C(/C=C/c1ccco1)Nc1cccc(-c2nc3ccccc3[nH]2)c1 | 1.17% (inactive)
COC(=O)c1ccccc1NC(=O)CSc1nnnn1C | -1.15% (inactive)
CC1(C)C2CCC13CS(=O)(=O)NC3C2 (stereo not given) | -2.12% (inactive)
CC(=O)c1ccc(Cc2ncc(C(F)(F)F)cc2Cl)s1 | 32.1% (active)
Cc1ccc(-n2nc3ccc(NC(=O)/C=C/c4ccco4)cc3n2)cc1C | 19.2% (active)
O=C(CSc1nnnn1-c1ccccc1)NCc1ccco1 | 5.37% (inactive)
Cc1nn(-c2ccccc2)c(Cl)c1C(=O)Nc1ccccc1 | 1.43% (inactive)
COC(=O)c1[nH]c2ccccc2c1NS(=O)(=O)c1ccc(OC)cc1OC | 0.04% (inactive)
N=c1c2c3c(sc2nc2n1CCCCC2)CCCC3 | 0.27% (inactive)
COc1ccc(/C(N)=N/OC(=O)Oc2ccccc2)cc1 | 0.12% (inactive)
CCN(CC)S(=O)(=O)c1ccc2c3c(cccc13)C(=O)S2 | 36% (active)
Cc1[nH]c2ccccc2c1C(=O)COC(=O)C(C)C | -1.84% (inactive)
CCOC(=O)c1cc(C#N)c(N2CCCCC2)nc1-c1ccccc1 | 4.29% (inactive)
COc1ccc(NC(=O)ON=C2c3ccccc3-c3ccccc32)cc1 | 35% (active)
CCN(CC)S(=O)(=O)c1cccc(C(=O)Nc2ccccc2)c1 | 7.09% (inactive)
COc1ccc(C2Nc3ccccc3C(=O)N2Cc2ccccc2)cc1Cn1nnc2ccccc21 (stereo not given) | 1.35% (inactive)
O=C1C(=O)N(c2ccccc2)c2ccccc21 | -1.97% (inactive)
Cc1cccc(NC(=O)C(C)N2C(=O)C3C4CC(C(Br)C4Br)C3C2=O)c1 (stereo not given) | 3.39% (inactive)

SMILES | inhibition
CC(=NCc1ccco1)c1c(C(F)(F)F)[nH]n(-c2nc3ccccc3s2)c1=O | 5.23% (inactive)
Brc1ccc(/C=N/N2CCN(C3c4ccccc4-c4ccccc43)CC2)s1 | -1.5% (inactive)
O=c1c2ccccc2c(-c2ccc(F)cc2)nn1-c1ccc(C(F)(F)F)cc1 | -9.67% (inactive)
C/C=C/C(=O)OCC(=O)Nc1ccc(F)cc1Cl | -4.03% (inactive)
CCN(c1ccccc1)S(=O)(=O)c1ccc(NC(=O)C(C)(C)C)cc1 | -0.76% (inactive)
NC(=O)c1ncc(C(F)(F)F)cc1Oc1ccc(F)cc1 | 1.7% (inactive)
CNC(=O)CSc1nnnn1-c1ccc(C)cc1C | 2.36% (inactive)
CCOC(=O)c1sc2nc(SC)nc(-c3ccccc3)c2c1N | 2.16% (inactive)
COc1ccccc1OCCNc1cc(N2CCOCC2)ccc1[N+](=O)[O-] | 0.07% (inactive)
CCOc1cc2[nH]c(=S)n(Cc3ccc(C(=O)NCCOC)cc3)c(=O)c2cc1OCC | 1.95% (inactive)
COCCOC(=O)c1sc(=S)n(CCOC)c1N | 0.4% (inactive)
Cc1cc(NC(=O)c2cnn3cccnc23)n(-c2ccccc2)n1 | 20.4% (active)
Cc1ccc(-c2nn(C(C)(C)C)c3ncnc(N)c23)cc1 | 38.8% (active)
Cc1cccc(NC(=S)N2CCC(c3nc4ccccc4s3)CC2)c1 | 0.28% (inactive)
Nn1c(Cc2cccc3ccccc23)nnc1SCC(=O)N1CC(=O)Nc2ccccc21 | -1.43% (inactive)
Fc1ccc(-c2ccc(-c3nn4c(-c5ccco5)nnc4s3)o2)cc1 | 19.2% (active)
CC(C)N1C(=S)SC(C)(C)C1n1oc(=O)n(-c2ccc(Cl)c(Cl)c2)c1=O (stereo not given) | 1% (inactive)
CSc1ccccc1C(=O)Nc1cccc(C(C)=O)c1 | 2.46% (inactive)
CCN1CCN(C(=O)C2(NC(=O)Nc3cccc(F)c3)CCCCC2)CC1 | -0.58% (inactive)
Nc1nc(SCc2ccccc2Cl)n[nH]1 | 1.47% (inactive)
Cc1ccccc1-n1c(C)cc(/C=N/NC(=O)c2ccc(CN3CCOCC3)cc2)c1C | 5.57% (inactive)
Cc1cccc(-n2nc3c(c2NC(=O)c2ccc(Br)o2)CSC3)c1C | -10.1% (inactive)
